Tau ThT inhib: blocks human tau fibril formation measured by thioflavin T; recombinant tau K18 P301L, heparin-induced fibrillization, ThT fluorescence; Potency, µM (doses to about 57.4 µM), for the others: at the highest dose activity, negative = inhibition, hits mostly inhibitors; 2.1% of 270,000 active; AID 1460; also: potency is read from the fitted curve at half-maximal effect; nearly all actives have a fitted effect of over 55% in size
Target sequence (P10636 561-689 P618L limits assumed): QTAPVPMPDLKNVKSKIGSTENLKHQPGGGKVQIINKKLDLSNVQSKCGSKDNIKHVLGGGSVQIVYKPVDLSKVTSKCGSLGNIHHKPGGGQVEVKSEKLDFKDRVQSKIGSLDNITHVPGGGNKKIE
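Heparin-induced (20 uM) aggregation of recombinant human K18 P301L tau, 15 uM unlabeled with 0.24 uM labeled, pH 7 acetate buffer, 6 hr at 37 C with compound. Fibrils quantified by 30 uM ThT fluorescence after 1 hr ambient incubation.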
FBPA coupling cs: coupling enzyme interference in Giardia aldolase counter-screen | coupling enzyme system counterscreen, AmpLite Red fluorescence | activity change, negative = inhibition, % at 58.2 µM, hits read low | 0.67% of 290,000 active | AID 2472; in the data active = activity change below about -30%
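Counterscreen lacking aldolase: glyceraldehyde-3-phosphate coupling-enzyme reagent preincubated 10 min at RT with compound (at 57.5 uM final), then substrate/coupling system with AmpLite Red added; fluorescence read at 525/598 nm after 20 min RT.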
KDM4E inh: JMJD2E (human) inhibition; JMJD2E catalytic domain, FDH-coupled NADH fluorescence (FDH is formaldehyde dehydrogenase); Potency, µM (top dose mostly 57.1 µM), for the others: at the top dose activity change, negative = inhibition, actives largely listed as inhibitors; B2RXH2; 1.6% of 230,000 active; active = well fitted inhibition curve with a large enough effect, not every such curve was filed as active; inconclusive = small, poorly fitted or top-dose-only effect, or another doubt; inactive = no such curve, though single readings can be large or run the other way;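 also: potency is read from the fitted curve at half-maximal effect; 0% = wells with enzyme and -100% = buffer wells without enzyme; nearly all actives have a fitted effect of over 50% in size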
Target sequence (B2RXH2 1-337 limits assumed): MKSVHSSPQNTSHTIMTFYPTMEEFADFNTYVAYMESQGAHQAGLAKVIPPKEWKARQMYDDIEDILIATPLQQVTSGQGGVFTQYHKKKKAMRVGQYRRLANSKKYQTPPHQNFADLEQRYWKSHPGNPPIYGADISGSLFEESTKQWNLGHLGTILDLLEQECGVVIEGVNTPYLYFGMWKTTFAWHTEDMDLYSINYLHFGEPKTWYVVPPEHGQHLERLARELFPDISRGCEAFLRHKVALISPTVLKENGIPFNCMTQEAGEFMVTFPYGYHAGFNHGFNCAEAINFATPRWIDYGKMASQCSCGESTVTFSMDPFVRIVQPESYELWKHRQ
Tau fluor cs: counter-screen for tau fibril formation inhibitors; tau K18 P301L Alexa594 fluorescence, heparin fibrillization; Potency, µM (doses to about 57.7 µM), inactives show at the top dose activity change, negative = decrease; 0.93% of 280,000 active; AID 1463; also: potency is read from the fitted curve at half-maximal effect; nearly all actives have a fitted effect of over 55% in size
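Human tau K18 P301L (15 uM unlabeled, 0.24 uM Alexa 594-labeled) in 100 mM sodium acetate pH 7 with 20 uM heparin, 6 hr at 37 C. ThT 30 uM added, 1 hr ambient; Alexa 594 FP and total fluorescence read at 555/632 nm.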
Tau FP inhib: blocks human tau fibril formation measured by polarization. AID 1468. 0.39% of 280,000 active. Potency, µM (highest dose often 57.7 µM), for inactives: top-dose activity, negative = inhibition, actives largely listed as inhibitors. P10636. K18 P301L tau heparin fibrillization, Alexa594 FP, 6 h; also: potency is read from the fitted curve at half-maximal effect; nearly all actives have a fitted effect of over 55% in size
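Human tau K18 […] P301L fragment, 15 uM unlabeled plus 0.24 uM Alexa 594-labeled tau (final), with compound and 20 uM heparin in 100 mM sodium acetate pH 7; 6 hr at 37 C, then Alexa 594 FP read.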
The depositor's hits bear a star; u = inconclusive; x = no result shown; ! = not confirmed by another sample; [ ] = dose if it differs, or a comment. Compounds with a hit are over-represented: about 3% of the library has one in this group of screens. Unless noted, calls follow the shape of the dose curve; as a rule, active = well fitted curve in the direction sought with a large enough effect; inconclusive = small, poorly fitted or top-dose-only effect, or another doubt; inactive = no such curve, though single readings can be large; an effect the other way counts as inactive or inconclusive. Unless noted, % is scaled to controls: 0 for no effect and ±100 for the full control effect.

SMILES	Tau ThT inhib	FBPA coupling cs	KDM4E inh	Tau fluor cs	Tau FP inhib
COc1ccc(N=Cc2c(O)ccc3ccccc23)cc1	8.9µM*	-23	-15%	u	-7%
CN(C)c1ccc(N/C=C/C(=O)c2ccc(F)cc2)cc1	2µM*	-11	13µM*	u	-13%
CCOc1ccc(-c2nnc(SCC(=O)NC3CCCC3)nc2-c2ccc(OCC)c(OC)c2)cc1OC	11%	x	x	13%	2%
C/C(=N\Nc1cc(C)nc(-c2ccccc2O)n1)c1ccccc1O	u	-1	u	10µM*[quencher]	u
Nc1nn(-c2ccccc2)c(N)c1N=Nc1ccccc1	5µM*	-2	5%	-28%	4%
CCc1nc(C)cn1S(=O)(=O)c1ccc(Cl)c(Cl)c1OC	5%	x	x	-10%	7%
Nc1c(C(=O)Nc2nccs2)sc2nc(-c3cccs3)cc(C(F)(F)F)c12	7%	1	u	3%	-6%
Cn1cccc1/C=C1\SC(=S)N(Nc2ccccc2)C1=O	3.5µM*	0	-2%	u	4%
Oc1ccccc1-c1nc2cnccn2c1Nc1ccc(Cl)cc1	-14%	x	x	13µM*[quencher]	-1%
CC(=O)c1ccc(NC(=O)c2c3c(nc4ccccc24)C(=O)N(C2CCCCC2)C3)cc1	-2%	x	x	-8%	6%
COc1ccc(O)c(/C=N/NC(=O)CSc2nnc(C)n2-c2ccccc2)c1	-9%	3	22µM*	-7%	8%
Cc1ccc(NC(=O)c2ccc(NCCN)c([N+](=O)[O-])c2)cc1Cl	13µM*	2	7%	u	5%
C=CCN1C(=O)/C(=c2\sc3nc(=O)c(Cc4ccccc4)nn3c2=O)c2ccccc21	18µM*	4	-12%	-23%	u
COC(=O)C1=C(C(=O)OC)[C@@H]2Nc3ccccc3[C@@]23C[C@@H](C(=O)OC)N(S(=O)(=O)c2ccc(C#N)cc2)C3=N1	-2%[11.5 µM]	0	3%[11.4 µM]	-6%[11.6 µM]	0%[11.6 µM]
COC(=O)c1ccc(NC(=O)Nc2ccc(F)c(Cl)c2)cc1	u	1	-2%	u	16µM*
COc1ccc(NC(=O)c2c(NCc3ccc(C)o3)sc3c2CCCCC3)c(OC)c1	18µM*	x	x	u	u
COc1cccc(CC(=O)Nc2ccc3nc(Nc4cccc(C(F)(F)F)c4)cc(C)c3c2)c1	u	x	x	7.1µM*[quencher]	u
Cc1cccc2c3c(ccc12)C1=C(C(=O)C3=O)[C@@H](C)CO1	x	-42*	x	x	x
COc1cc(N=Nc2cccc(S(N)(=O)=O)c2)c2ccccc2c1N	1.6µM*	-16	u	10µM*[quencher]	u
COc1ccc(/C=N\NC(=O)c2cc(O)c(O)c(O)c2)cc1CN1CCN(c2ccc(F)cc2)CC1	u	-6	4µM*	u	-1%
Cc1cccc(NC2=C/C(=N/S(=O)(=O)c3cccs3)c3ccccc3C2=O)c1	15%	3	3%	-4%	4%
CNC(=O)C1CCC(Cn2c(=O)c3sccc3n(CC(=O)Nc3cc(F)ccc3F)c2=O)CC1 (stereo unspecified)	2%	x	x	-6%	5%
Cc1cc(Cl)ccc1OCC(=O)N(Cc1sccc1C)C1CCS(=O)(=O)C1 (stereo unspecified)	-6%	x	x	-13%	-5%
O=S(=O)(O)c1cccc2c(N=Nc3ccc(O)c4ncccc34)cccc12	x	-12	x	x	x
CCOc1ccc(C2Sc3ccccc3NC3=C2C(=O)OC3)cc1 (stereo unspecified)	4%	-1	-9%	u	u
SMILES	Tau ThT inhib	FBPA coupling cs	KDM4E inh	Tau fluor cs	Tau FP inhib
CCOC(=O)CCCNC(=O)N1CCc2nc(-c3ccc(OC)cc3C)c3c(c2C1)CO[C@@H](c1ccccc1)C3	-2%[11.5 µM]	0	-6%[11.4 µM]	-4%[11.6 µM]	4%[11.6 µM]
CCCN1C(=O)/C(=C/c2ccc(N3CCOCC3)cc2)NC1=S	u	-3	1%	u	u
CCOC(=O)C1(C)/C(=N/Nc2ccccc2Cl)C(=O)C(=O)N1c1ccccc1 (stereo unspecified)	14µM*	-5	-22%	-29%	-14%
Cc1cccc(CSc2ccc3nnc(CCNS(=O)(=O)c4ccccc4)n3n2)c1	-5%	x	x	-4%	4%
CCN1C(=O)/C(=C2\C=Cc3ccccc3N2CC)SC1=S	6.3µM*	-3	5%	u	12%
C=CC(C1=CC(=O)C(OC)=CC1=O)c1ccccc1 (stereo unspecified)	16µM*	-53*	2.2µM*	14µM*[quencher]	20µM*
CC(=O)OC[C@H]1O[C@@H](O/N=C(\C)CCN2CCc3nc(-c4ccccc4)c(-c4ccccc4)cc3C2)[C@H](OC(C)=O)[C@@H](OC(C)=O)[C@H]1OC(C)=O	-5%[11.5 µM]	1	x	-2%[11.6 µM]	0%[11.6 µM]
CC(C)C[C@H](NC(=O)[C@H](C)NC(=O)CNC(=O)[C@H](CCCCN)NC(=O)[C@H](CCCN=C(N)N)NC(=O)[C@H](C)NC(=O)[C@H](Cc1ccccc1)NC(=O)[C@@H](N)CCCN=C(N)N)C(=O)N[C@@H](CCCN=C(N)N)C(=O)N[C@@H](CCC(N)=O)C(=O)N[C@@H](CCCCN)C(=O)N[C@@H](CC(N)=O)C(=O)N[C@H](C(N)=O)C(C)C	x	-1	x	x	x
O=C(N/N=C/c1c[nH]c2ccccc12)c1cc(-c2cccc3ccccc23)n[nH]1	u	2	u	10µM*[quencher]	4%
COCC(=O)N1c2nc(C(C)C)nn2C2(CCCCC2)[C@@H]2CCCC[C@@H]21	2%	x	x	-1%	4%
COc1ccc(OC)c(CCNC(=O)CN2C(=O)COc3ccc(S(=O)(=O)N4CCC(C)CC4)cc32)c1	u	x	x	-18%	-9%
CC(C)OCCCN1C=C2C(=O)C(C)(OC(=O)CCc3ccccc3)C(=O)C=C2C=C1c1ccc(C#N)cc1 (stereo unspecified)	u	-3	22µM*!	-15%[11.6 µM]	-2%[11.6 µM]
COc1cccc(C2C(C(=O)/C=C/c3ccco3)=C(O)C(=O)N2CCN2CCOCC2)c1 (stereo unspecified)	u	-33*	-26%	-7%	-4%
CCN1CCc2nc3sc(C(=O)c4ccc(F)cc4)c(N)c3cc2C1	u	x	x	-24%	2%
C=CCc1cccc(CNc2nc3ccccc3n2C(C)C)c1O	-15%	-5	-19%	11µM*[quencher]	5%
COc1cc(OC)c(NC2=CC(=O)C(=O)c3ccccc32)cc1Cl	x	-50*	x	x	x
CCN(CC)CCNC(=O)c1cc(-c2ccc(Br)s2)nc2ccccc12	-15%	5	x	u	u
COc1cc(OC)c(OC)cc1CN1CCc2nc(Nc3ccc4c(c3)OCCO4)ncc2C1	u	x	x	-20%	8%
CCCCCC(=O)Nc1nc(C)c(-c2csc(Nc3ccc(Cl)cc3)n2)s1	11µM*	2	u	10µM*[quencher]	8%
CC(=O)N1CCN(c2cc(N3CCc4ccccc4C3)c(F)cc2[N+](=O)[O-])CC1	16µM*	-4	7%	-23%	3%
O=C(Nc1cccc(C(F)(F)F)c1)Nc1ccc(N2CCCC2)c(S(=O)(=O)Nc2ccccc2Cl)c1	u	-9	u	2.5µM*[quencher]	u
O=C(C[n+]1ccc(C(=O)N/N=C/c2ccc(Cl)cc2Cl)cc1)c1ccccc1	16µM*	-3	3%	u	10%
CCCN1CCC(=NNc2ccc(S(=O)(=O)N3CCOCC3)cc2[N+](=O)[O-])CC1	0%	1	2%	-11%	4%
COCCCNC(=O)CSc1nc(-c2ccc(OC)c(OC)c2)[nH]c1-c1ccc(F)cc1	u	x	x	u	16%
